Data on 32 compounds can be found in PubChem BioAssay (NCI).

Structures are written as SMILES. Compounds without any hit were thinned out: in the full panel of roughly 79,000, 15% have a hit. Values without a mark were called inactive. Active and inactive are the calls of the source. Cut-off read from the data, not from the text of the source: active = growth inhibition above about 70%; inactive = the rest.

Assay [1] is described as follows: NCI Yeast Anticancer Drug Screen. Data for the rad50 strain (AID 155).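 Note: 0% = growth of vehicle-only cultures of the same strain.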 Conditions: S. cerevisiae rad50 strain growth inhibition; at 50.0 µM; stronger effect = higher value. The gist of the method: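 Growth of the mutant yeast was measured after compound exposure and referenced to vehicle-treated cultures.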
The nature of assay [2]: NCI Yeast Anticancer Drug Screen. Data for the mec2-1 strain (AID 157). The note with it: S. cerevisiae mec2-1 strain, at 50.0 µM, stronger effect = higher value. The gist of the method:
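Strain: mec2-1 (DNA repair/cell cycle alteration). Compound exposure, then growth measured; inhibition expressed relative to vehicle.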

Assay [3] is described as follows: NCI Yeast Anticancer Drug Screen. Data for the sgs1 mgt1 strain (AID 161).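 Note: 0% = growth of cultures given vehicle only.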 The note with it: S. cerevisiae sgs1 mgt1 strain, at 50.0 µM, stronger effect = higher value. In a few lines: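 Genetically altered yeast, compound exposure, growth inhibition relative to vehicle.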
A short description of assay [4]: NCI Yeast Anticancer Drug Screen. Data for the cln2 rad14 strain (AID 165).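 Note: 0% = growth equal to vehicle treated cultures.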 Conditions: S. cerevisiae cln2 rad14 strain, at 50.0 µM, stronger effect = higher value. The gist of the method: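 Compounds are applied to the cln2 rad14 yeast strain, and growth is then compared with that of vehicle-treated cultures to give inhibition.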
The nature of assay [5]: NCI Yeast Anticancer Drug Screen. Data for the bub3 strain (AID 167). The note with it: S. cerevisiae bub3 mutant strain, at 50.0 µM, stronger effect = higher value. The gist of the method:
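Whole-cell yeast assay. The mutant strain was incubated with compounds, and growth inhibition was determined by comparison with vehicle-treated cells.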

Assay [6] can be described thus: NCI Yeast Anticancer Drug Screen. Data for the mlh1 rad18 strain (AID 175). Conditions: S. cerevisiae mlh1 rad18 strain growth inhibition; at 50.0 µM; stronger effect = higher value. The gist of the method: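 Read-out is yeast growth inhibition, calculated against vehicle-only controls. The compound was applied to a strain engineered with DNA damage repair alterations.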

For `CC1=NN(c2ccccc2)C(=O)/C1=C\N1CC(=O)NC1=S`, the growth inhibition in assay [1] was -50.9%; in assay [2] it was -46%; in assay [3], -11.3%; in assay [4] it was 5.45%; in assay [5], -49%; in assay [6], -30.4%.
Turning to `O=S(=O)(O)c1cc(O)c2c(N=Cc3ccccc3O)c(S(=O)(=O)O)ccc2c1`, the growth inhibition in assay [1] was 5.15%; in assay [2] it was -9.6%; in assay [3], 6.55%; in assay [4], -2.45%; in assay [5], 17%; in assay [6], 8.3%.
Turning to `Cc1ccc(C(=O)N/N=C/c2ccc3c(c2)OCO3)cc1`, the growth inhibition is 18.1% in assay [1]; 8.35% in assay [2]; 4.15% in assay [3]; 6.2% in assay [5]; 6.75% in assay [6].
With `O=C(O)[C@@H]1[C@H]2C[C@H]3c4[nH]c5ccccc5c4CCN3C[C@@H]2CC[C@@H]1O`, the growth inhibition is -10.3% in assay [1]; -27% in assay [2]; 9.45% in assay [3]; 6.5% in assay [4]; -20.6% in assay [5]; -19.9% in assay [6].
In the case of `COc1ccc(/C(C#N)=C2C=C/C(=N/O)c3ccccc3\2)cc1`, the growth inhibition was -5.15% in assay [1]; 14.6% in assay [2]; 8.75% in assay [3]; -22.2% in assay [4]; 9.25% in assay [5]; 19.9% in assay [6].
Consider `CO[C@H]1C[C@@H]2CC[C@@H](C)[C@@](O)(O2)C(=O)C(=O)N2CCCC[C@H]2C(=O)O[C@H]([C@H](C)C[C@@H]2CC[C@@H](O)[C@H](OC)C2)CC(=O)[C@H](C)C=C(C)[C@@H](O)[C@@H](OC)C(=O)[C@H](C)C[C@H](C)/C=C/C=C/C=C1C`, for which the growth inhibition in assay [1] was 88.8% (active); in assay [2], 91.2% (active); in assay [3], 89.8% (active); in assay [5], 89.1% (active); in assay [6], 89.4% (active).
As for `Cc1cccc(CO)c1`, the growth inhibition was 14.3% in assay [1], -28.6% in assay [2], -25.1% in assay [3] and -18.4% in assay [5].
In the case of `CC(CN1CCCCC1)NC(=O)c1scnc1-c1ccccc1` (stereo not given), the growth inhibition in assay [1] is -5.45%; in assay [2], -10%; in assay [3] it was -9.15%; in assay [4], -2.5%; in assay [5], -1.55%; in assay [6], -4.55%.
Consider `CCc1nn(Cc2ccccc2)c2nc(C)c(CCc3ccccc3)c(Cl)c12`, for which the growth inhibition is -6.85% in assay [1]; -4.6% in assay [2]; -0.45% in assay [3]; 7.35% in assay [5]; -2.75% in assay [6].
As to `CCCC(=O)c1cc(C)ccc1OC`, the growth inhibition in assay [1] was -2.15%; in assay [2], 0.15%; in assay [3], -9.85%; in assay [5], 6.6%.
Regarding `CCCCC(CC)COC(C)=O` (stereo not given), the growth inhibition was 14.4% in assay [1]; -13.5% in assay [2]; 2.15% in assay [3]; 12% in assay [5]; 13.8% in assay [6].
`CC(C)C(C#N)(C(C)C)C(C)C`: the growth inhibition in assay [1] is 23.3%; in assay [2], 15.4%; in assay [3] it was 4%; in assay [4], -29.6%; in assay [5], -1.95%; in assay [6] it was 22.4%.
In the case of `CC1(C)Nc2cccc3c(N=Nc4ccc(N=Nc5ccccc5)c5ccccc45)ccc(c23)N1`, the growth inhibition in assay [1] was -50.5%; in assay [2] it was -38.1%; in assay [3] it was -27%; in assay [4], -2.2%; in assay [5] it was -5.2%; in assay [6], -74.6%.
As for `O=[N+]([O-])c1ccc(N=Nc2ccccc2)cc1`, the growth inhibition was 11.4% in assay [1]; 12.2% in assay [2]; -1.1% in assay [3]; -5.2% in assay [5]; 14.8% in assay [6].
On the same counts, the results for `CCCCCCCCCCC1CO1` (stereo not given) are 4.95%, -4.15%, -7%, -13.9% and -8.05%.
Consider `O=S(=O)(Cc1ccccc1)c1ccccc1`, for which the growth inhibition in assay [1] was 4.6%; in assay [2] it was 1.1%; in assay [3], 2.1%; in assay [5] it was -17.5%; in assay [6], 23.9%.
On the same counts, the results for `CN(C)C(C)(C)CC(C)(C)C` are 35.7%, 4%, 15.7%, 17.3% and 26.6%.
`CCCC1(c2ccccc2)NC(=O)NC1=O` (stereo not given): the growth inhibition in assay [1] is 5.75%; in assay [2], 0.3%; in assay [3], -6.1%; in assay [4], -81.1%; in assay [5] it was 7.95%; in assay [6] it was -13.7%.
In the case of `Nc1ccc(N=Nc2ccc(S(=O)(=O)O)cc2)c2ccccc12`, the growth inhibition is -0.3% in assay [1]; 3.15% in assay [2]; -22.4% in assay [3]; 1.75% in assay [5]; 9.05% in assay [6].
For the compound `c1ncc2[nH]cnc2n1`, the growth inhibition in assay [1] is -14.6%; in assay [2], -4.1%; in assay [4], -69.2%; in assay [5], 8.15%; in assay [6], 6.3%.
The like results for `CCN(CC)c1ccc2nc3ccc(=[N+](CC)CC)cc-3oc2c1` were, in that order, -213%, -192%, -165%, -246% and -258%.
On the same counts, the results for `O=C1OC(c2ccc(F)cc2)CC1CN1CCOCC1` (stereo not given) are 0.45%, 12.6%, 27.3%, 24.3% and 38.5%.
For the compound `CCCCCCCCO`, the growth inhibition in assay [1] is 12.1%; in assay [2], 17.2%; in assay [3], 2.25%; in assay [5], -20.4%; in assay [6], -13.2%.
On the same counts, the results for `COC(=O)Nc1nc2ccc(C(=O)c3ccc(F)cc3)cc2[nH]1` are -9%, -6.35%, -30.2%, -17.5% and -43.9%.
The like results for `CC(=O)CC(=O)N(C)C` were, in that order, 0.3%, -0.6%, 6.9%, -2.5% and 24.2%.
Take `O=c1[nH]nc(SC2CCCCC2)c(=O)[nH]1`: the growth inhibition is -12.1% in assay [1]; -3.1% in assay [2]; -5.4% in assay [4]; 4.85% in assay [5]; -11.1% in assay [6].
The like results for `C=CC[N+](C)(C)C` were, in that order, 6.75%, -27.9%, 7.7%, 14.2% and 7.4%.
For the compound `O=C1OC[C@H]2[C@H](c3ccc(O)c(O)c3)c3cc(O)c(O)cc3C[C@H]12`, the growth inhibition is 24.9% in assay [1], -2.45% in assay [2], 15.8% in assay [4] and 23.7% in assay [5].
In the case of `CC1CC(O)CC(C)(C)C1` (stereo not given), the growth inhibition in assay [1] is 5.55%; in assay [2], -10.1%; in assay [3], 1.35%; in assay [5], 2.2%; in assay [6] it was -4.25%.
On to `O=[N+]([O-])c1ccc(CO)cc1`, for which the growth inhibition in assay [1] was 0.15%; in assay [2] it was 0.35%; in assay [4], 6.75%; in assay [5], 22.1%; in assay [6], 4.1%.
In the case of `CC(C)(N)COS(=O)(=O)O`, the growth inhibition in assay [1] was -14.6%; in assay [2] it was -14.1%; in assay [4], -6.9%; in assay [5] it was 9.25%; in assay [6], -14.1%.
On to `CC(=O)c1c[nH]c2ccccc12`, for which the growth inhibition was -6.8% in assay [1]; -9.85% in assay [2]; -53.2% in assay [4]; -2.25% in assay [5]; 9.15% in assay [6].
